Inconclusive results are not listed. Activity calls are given as the source filed them. Unless noted, the call rests on the fitted dose curve; in most records, active means well fitted curve in the direction sought with a large enough effect in the repeat runs; inconclusive means weak or mixed curves; inactive means no such curve, though single readings can be large; an effect the other way counts as inactive or inconclusive.
Columns and labels:
[1] = qHTS assay to identify small molecule antagonists of the vitamin D receptor (VDR) signaling pathway - cell viability counter screen (AID 743225); further: nearly all actives have a fitted effect of over 50% in size
Method in brief: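 Cytotoxicity toward the VDR-bla HEK 293T line was scored by ATP-based CellTiter-Glo luminescence, read in the wells already used for the beta-lactamase readout after 16 h compound treatment under 3 nM 1-alpha,25-dihydroxyvitamin D3 stimulation.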

[2] = qHTS assay to identify small molecule agonists of the NFkB signaling pathway (AID 1159509; active means well fitted curve in the direction sought with a large enough effect in the signal ratio in the repeat runs, not every such curve was filed as active; the % refers to the signal ratio; further: series mostly up to about 61 µM)
Method in brief: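 NFkB-bla ME-180 cells with a beta-lactamase reporter under an NF-kB response element were plated overnight, treated with compounds in DMSO for 5 hr at 37 C, then loaded with FRET substrate for 1.5 hr at room temperature.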

[3] = qHTS assay to identify small molecule agonists of the NFkB signaling pathway - cell viability counter screen (AID 1159515; calls by dose curve; further: series mostly up to about 61 µM; nearly all actives have a fitted effect of over 55% in size)
Method in brief: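 5 hr compound treatment of NFkB-bla ME-180 cells (2,000/well, seeded overnight beforehand), followed by reporter substrate for 1.5 hr. CellTiter-Glo added afterward; luminescence after 30 min RT.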

[4] = qHTS assay to identify small molecule agonists of the endoplasmic reticulum stress response signaling pathway (AID 1159516; active means well fitted activation curve with a large enough effect in the signal ratio in the repeat runs, not every such curve was filed as active; the % refers to the signal ratio)
Method in brief: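 Reporter HeLa cells (ESRE-beta-lactamase) underwent 5 hr compound incubation at 37 C and 5% CO2 in quantitative HTS format. Detection followed 2 hr of FRET substrate loading at room temperature.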

[5] = qHTS assay to identify small molecule agonists of the endoplasmic reticulum stress response signaling pathway - cell viability counter screen (AID 1159517; calls by dose curve;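 further: HeLa cells carrying an ER stress response element beta-lactamase reporter; series mostly up to about 61 µM; nearly all actives have a fitted effect of over 50% in size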)
Method in brief: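 Luminescence readout: CellTiter-Glo, 30 min RT, same wells as the ESRE-bla reporter read. HeLa ESRE-bla, 1,500 cells/well, o/n 37 C; cpd 5 hr 37 C/5% CO2.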

[6] = qHTS assay to identify small molecule antagonists of the retinoid-related orphan receptor gamma (ROR-gamma) signaling pathway - cell viability counter screen (AID 1159520); further: nearly all actives have a fitted effect of over 50% in size
Method in brief: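 Tet-on ROR gamma CHO cells (1,000/well) were plated 4 hr, given compounds in DMSO for 2 hr at 37 C, then induced with 1 uM final doxycycline for 16 hr. Viability was read as ATP by CellTiter-Glo luminescence after 30 min.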

[7] = target: Nuclear receptor ROR-gamma (Homo sapiens) (UniProt P51449); test: qHTS assay to identify small molecule antagonists of the retinoid-related orphan receptor gamma (ROR-gamma) signaling pathway (AID 1159521;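 further: CHO cells with doxycycline inducible ROR-gamma driving an RORE luciferase reporter; top concentration of the series differs between compounds; nearly all actives have a fitted effect of over 50% in size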)
Method in brief: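 Readout: ONE-Glo luciferase luminescence, 30 min at room temperature. System: Tet-on RORγ CHO, RORE-LUC. Sequence: compound 2 h, doxycycline 1 uM final, 16 h at 37 C.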

[8] = qHTS assay to identify small molecule agonists of the AP-1 signaling pathway (AID 1159526; calls by dose curve)
[9] = qHTS assay to identify small molecule agonists of the RXR signaling pathway - cell viability counter screen (AID 1159529)
Method in brief: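 Tox21 10K compounds were tested for cytotoxicity against GeneBLAzer RXR-alpha HEK 293T cells grown in 2% charcoal-stripped FBS. Exposure lasted 16 hr at 37 C, 5% CO2; viability read by CellTiter-Glo luminescence.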

[10] = qHTS assay to identify small molecule antagonists of the retinoid acid receptor (RAR) signaling pathway - cell viability counter screen (AID 1159551); further: nearly all actives have a fitted effect of over 35% in size
Method in brief: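 Seed C3RL4 cells; next day add compound, then retinol to 1 uM final; incubate 6 h at 37 C; add CellTiter-Glo; read luminescence after 30 min at RT.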

[11] = qHTS assay to identify small molecule agonists of the retinoic acid receptor (RAR) signaling pathway (AID 1159553)
Method in brief: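 Activation of retinol signaling was monitored via a RARE luciferase reporter in C3RL4 cells. After 6 hr compound treatment at 37 C, detection reagent was added for 30 min at room temperature before luminescence reading.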

[12] = qHTS assay to identify small molecule agonists of the AP-1 signaling pathway - cell viability counter screen (AID 1159525; calls by dose curve; further: nearly all actives have a fitted effect of over 55% in size)
Method in brief: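 ME-180 AP-1-bla, 2500 cells/well, Opti-MEM + 0.5% dialyzed FBS; overnight 37 °C; cpd 15-pt titration, 5 h 37 °C; CellTiter-Glo 30 min RT; luminescence read; normalised to TOAB and DMSO controls.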

[13] = qHTS assay to identify small molecule antagonists of the retinoic acid receptor (RAR) signaling pathway (AID 1159552; further: nearly all actives have a fitted effect of over 50% in size)
Method in brief: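 Overnight-plated C3RL4 reporter cells get compound, then retinol to 1 uM final; plates sit 6 hr at 37 C, 5% CO2. A luciferase reagent is added and light output recorded after 30 min at room temperature.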

[14] = target: Retinoic acid receptor RXR-alpha (Homo sapiens) (UniProt P19793); test: qHTS assay to identify small molecule agonists of the RXR signaling pathway (AID 1159527; calls by dose curve; further: nearly all actives have a fitted effect of over 35% in size)
Sequence of Retinoic acid receptor RXR-alpha (Homo sapiens) (P19793 whole entry, looked up): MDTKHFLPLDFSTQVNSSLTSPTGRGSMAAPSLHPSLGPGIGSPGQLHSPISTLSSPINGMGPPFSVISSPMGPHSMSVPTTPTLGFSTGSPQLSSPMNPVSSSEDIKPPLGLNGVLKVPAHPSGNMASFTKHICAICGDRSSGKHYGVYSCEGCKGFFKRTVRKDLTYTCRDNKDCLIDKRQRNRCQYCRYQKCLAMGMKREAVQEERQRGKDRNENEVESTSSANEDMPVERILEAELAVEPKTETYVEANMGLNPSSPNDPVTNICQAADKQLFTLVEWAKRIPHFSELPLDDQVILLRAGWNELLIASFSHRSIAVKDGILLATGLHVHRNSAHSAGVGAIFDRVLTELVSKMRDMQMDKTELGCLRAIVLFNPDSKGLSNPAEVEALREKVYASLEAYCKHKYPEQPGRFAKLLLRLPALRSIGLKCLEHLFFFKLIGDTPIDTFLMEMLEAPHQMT
Method in brief: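 Reporter activation is measured as beta-lactamase activity via FRET substrate cleavage (emission 460/530 nm) in HEK 293T cells expressing an RXR-alpha-driven bla construct, following 16 hr compound exposure at 37 C.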

[15] = qHTS assay to identify small molecule antagonists of the estrogen related receptor (ERR) signaling pathway - cell viability counter screen (AID 1224818);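 further: series mostly up to about 46 µM; viability measured after 17.5 h of compound exposure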
Method in brief: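 In the same ERR cell assay, compound-treated wells (17.5 h, 37 C) were multiplexed with a fluorogenic viability reagent, CellTiter-Fluor, read after 30 min to flag cytotoxic substances.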

[16] = qHTS assay to identify small molecule antagonists of the estrogen related receptor signaling pathway with the pleiotropic PPARgamma coactivator (PGC) cell viability counter screen (AID 1224822; further: series mostly up to about 46 µM)
Method in brief: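 Compounds in DMSO, with positive and negative controls, were applied to PGC/ERR cells (2,000/well) and left 17.5 h at 37 C before CellTiter-Fluor detection.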

Measured: Potency

O=C(C1CCCCC1)N1CC(=O)N2CCCc3ccccc3C2C1 (stereo not given)
inactive: [1] | [2] | [3] | [4] | [5] | [6] | [7] | [8] | [9] | [10] | [11]

O=C(O)c1ccc(O)c(O)c1
inactive: [1] | [2] | [3] | [4] | [5] | [6] | [12] | [8] | [9] | [10] | [13] | [11]

CC(C)Cc1nccs1
inactive: [1] | [2] | [3] | [4] | [5] | [6] | [12] | [8] | [9] | [10] | [11]

CC(COc1ccccc1)NC(C)C(O)c1ccc(O)cc1 (stereo not given)
inactive: [1] | [2] | [3] | [4] | [5] | [6] | [12] | [14] | [9] | [13] | [11]

CCCN(C1CCN(C(=O)C2CCNCC2)CC1)[C@@H]1CCc2ccc(OC)cc2C1
inactive: [2] | [3] | [4] | [5] | [6] | [12] | [8] | [9] | [10] | [13] | [11]

O=C(O)c1ccncc1
inactive: [1] | [2] | [3] | [4] | [5] | [6] | [12] | [8] | [9] | [10] | [13] | [11]

Cc1nc(C)c(C)nc1C
inactive: [1] | [2] | [3] | [4] | [5] | [6] | [12] | [8] | [9] | [10]

CCc1c(C)[nH]c2c1C(=O)C(CN1CCOCC1)CC2 (stereo not given)
inactive: [1] | [2] | [3] | [4] | [5] | [6] | [12] | [14] | [9] | [10] | [13] | [11] | [15] | [16]

O=C1C=CCCC1
inactive: [1] | [2] | [3] | [4] | [5] | [6] | [7] | [8] | [9] | [10] | [13] | [11]

CC(=O)c1cccnc1
inactive: [1] | [2] | [3] | [4] | [5] | [6] | [12] | [8] | [9] | [10]

CC1(C)[C@@H]2CC[C@]3(C2)[C@@H]1C(=O)CCC3(C)C
inactive: [1] | [2] | [3] | [4] | [5] | [6] | [7] | [14] | [9] | [13] | [11]

— PubChem BioAssay (Tox21)
